Assay results as given in article PMC9911399, “Two distinct binding modes provide the RNA-binding protein RbFox with extraordinary sequence specificity”.
Positions count from the first letter of the chain named. In all, about 16,000 sequences were measured (“ka relative to ugcaugu”: median about 0.0091, highest 2% from about 0.032 on). Shown is part of a subset that was picked to be rich in the highest values.

T1: RBFOX1 RRM (Homo sapiens, UniProt Q9NWB1 109-208)
T1 sequence: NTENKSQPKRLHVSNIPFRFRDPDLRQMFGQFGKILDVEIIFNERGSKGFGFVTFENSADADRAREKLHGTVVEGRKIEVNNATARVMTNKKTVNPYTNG

B1: CGGGCCG (DNA:RNA)
RNA: GGGAGACCGGAAUUCAGAUUGUCCCGGGCCGUUAAAUCCCGUCGUAGCCACCA
DNA 1: CAATCTGAATTCCGGTCTCCC
DNA 2: TGGTGGCTACGACGGGATT
B2: GGGCCUG (DNA:RNA)
RNA: B1 RNA with C25G, G28C, C30U
DNA 1: CAATCTGAATTCCGGTCTCCC
DNA 2: TGGTGGCTACGACGGGATT
B3: CGGGCCC (DNA:RNA)
RNA: B1 RNA with G31C
DNA 1: CAATCTGAATTCCGGTCTCCC
DNA 2: TGGTGGCTACGACGGGATT
B4: CGGCCUG (DNA:RNA)
RNA: B1 RNA with G28C, C30U
DNA 1: CAATCTGAATTCCGGTCTCCC
DNA 2: TGGTGGCTACGACGGGATT
B5: GGGCCGU (DNA:RNA)
RNA: B1 RNA with C25G, G28C, C30G, G31U
DNA 1: CAATCTGAATTCCGGTCTCCC
DNA 2: TGGTGGCTACGACGGGATT
B6: GGGGCCC (DNA:RNA)
RNA: B1 RNA with C25G, G31C
DNA 1: CAATCTGAATTCCGGTCTCCC
DNA 2: TGGTGGCTACGACGGGATT
B7: GGGCCCU (DNA:RNA)
RNA: B1 RNA with C25G, G28C, G31U
DNA 1: CAATCTGAATTCCGGTCTCCC
DNA 2: TGGTGGCTACGACGGGATT
B8: GGGGGCC (DNA:RNA)
RNA: B1 RNA with C25G, C29G, G31C
DNA 1: CAATCTGAATTCCGGTCTCCC
DNA 2: TGGTGGCTACGACGGGATT
B9: GGGGCCG (DNA:RNA)
RNA: B1 RNA with C25G
DNA 1: CAATCTGAATTCCGGTCTCCC
DNA 2: TGGTGGCTACGACGGGATT
B10: CACCUAU (DNA:RNA)
RNA: B1 RNA with G26A, G27C, G28C, C29U, C30A, G31U
DNA 1: CAATCTGAATTCCGGTCTCCC
DNA 2: TGGTGGCTACGACGGGATT
B11: AAGUACA (DNA:RNA)
RNA: B1 RNA with C25A, G26A, G28U, C29A, G31A
DNA 1: CAATCTGAATTCCGGTCTCCC
DNA 2: TGGTGGCTACGACGGGATT
B12: UGCGGAA (DNA:RNA)
RNA: B1 RNA with C25U, G27C, C29G, C30A, G31A
DNA 1: CAATCTGAATTCCGGTCTCCC
DNA 2: TGGTGGCTACGACGGGATT
B13: UCAUCGU (DNA:RNA)
RNA: B1 RNA with C25U, G26C, G27A, G28U, C30G, G31U
DNA 1: CAATCTGAATTCCGGTCTCCC
DNA 2: TGGTGGCTACGACGGGATT
B14: AUAAGUU (DNA:RNA)
RNA: GGGAGACCGGAAUUCAGAUUGUCCAUAAGUUUUAAAUCCCGUCGUAGCCACCA
DNA 1: CAATCTGAATTCCGGTCTCCC
DNA 2: TGGTGGCTACGACGGGATT
B15: UGAGCCA (DNA:RNA)
RNA: B1 RNA with C25U, G27A, G31A
DNA 1: CAATCTGAATTCCGGTCTCCC
DNA 2: TGGTGGCTACGACGGGATT
B16: ACAUCCA (DNA:RNA)
RNA: B14 RNA with U26C, A28U, G29C, U30C, U31A
DNA 1: CAATCTGAATTCCGGTCTCCC
DNA 2: TGGTGGCTACGACGGGATT
B17: UUUGAUA (DNA:RNA)
RNA: B14 RNA with A25U, A27U, A28G, G29A, U31A
DNA 1: CAATCTGAATTCCGGTCTCCC
DNA 2: TGGTGGCTACGACGGGATT
B18: UGGAGAC (DNA:RNA)
RNA: B14 RNA with A25U, U26G, A27G, U30A, U31C
DNA 1: CAATCTGAATTCCGGTCTCCC
DNA 2: TGGTGGCTACGACGGGATT
B19: UGGACUG (DNA:RNA)
RNA: B1 RNA with C25U, G28A, C30U
DNA 1: CAATCTGAATTCCGGTCTCCC
DNA 2: TGGTGGCTACGACGGGATT
B20: GGGACCG (DNA:RNA)
RNA: B1 RNA with C25G, G28A
DNA 1: CAATCTGAATTCCGGTCTCCC
DNA 2: TGGTGGCTACGACGGGATT
B21: CAGACUG (DNA:RNA)
RNA: B1 RNA with G26A, G28A, C30U
DNA 1: CAATCTGAATTCCGGTCTCCC
DNA 2: TGGTGGCTACGACGGGATT
B22: GGGACUG (DNA:RNA)
RNA: B1 RNA with C25G, G28A, C30U
DNA 1: CAATCTGAATTCCGGTCTCCC
DNA 2: TGGTGGCTACGACGGGATT
B23: GGACUGU (DNA:RNA)
RNA: B14 RNA with A25G, U26G, A28C, G29U, U30G
DNA 1: CAATCTGAATTCCGGTCTCCC
DNA 2: TGGTGGCTACGACGGGATT
B24: UGUGGAC (DNA:RNA)
RNA: B1 RNA with C25U, G27U, C29G, C30A, G31C
DNA 1: CAATCTGAATTCCGGTCTCCC
DNA 2: TGGTGGCTACGACGGGATT
B25: CGGACUG (DNA:RNA)
RNA: B1 RNA with G28A, C30U
DNA 1: CAATCTGAATTCCGGTCTCCC
DNA 2: TGGTGGCTACGACGGGATT
B26: AGGACUG (DNA:RNA)
RNA: B1 RNA with C25A, G28A, C30U
DNA 1: CAATCTGAATTCCGGTCTCCC
DNA 2: TGGTGGCTACGACGGGATT

The binders below were run against T1, RBFOX1 RRM (assay: EMSA; HiTS-Eq, 1 nM pool, 10 min; buffer printed only for the single-RNA assays: 10 mM Tris pH 7.5, 150 mM NaCl, 3.4 mM EDTA, 0.001% NP-40, 30 C). Conditions: tags: His6 N-terminal (pET28a); label: 5' 32P.
Outline: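 Purified wild-type or mutant RbFox RRM at increasing concentrations was equilibrated with 1 nM of 5′-radiolabelled RNA carrying 7 randomized nucleotides for 10 min in 50 µL. Unbound RNA was separated by 8% native PAGE and sequenced. Relative association constants came from read-count changes of each RNA species compared with the control reaction, normalised to the cognate motif.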

Binder	binding signal
B1	0.0351 KA relative to UGCAUGU
B2	0.0377 KA relative to UGCAUGU
B3	0.0176 KA relative to UGCAUGU
B4	0.0257 KA relative to UGCAUGU
B5	0.0153 KA relative to UGCAUGU
B6	0.0409 KA relative to UGCAUGU
B7	0.00615 KA relative to UGCAUGU
B8	0.0256 KA relative to UGCAUGU
B9	0.027 KA relative to UGCAUGU
B10	0.000316 KA relative to UGCAUGU
B11	0.00261 KA relative to UGCAUGU
B12	0.0165 KA relative to UGCAUGU
B13	0.0124 KA relative to UGCAUGU
B14	0.00282 KA relative to UGCAUGU
B15	0.00784 KA relative to UGCAUGU
B16	0.000399 KA relative to UGCAUGU
B17	0.0145 KA relative to UGCAUGU
B18	0.007 KA relative to UGCAUGU
B19	0.0448 KA relative to UGCAUGU
B20	0.0273 KA relative to UGCAUGU
B21	0.0132 KA relative to UGCAUGU
B22	0.0322 KA relative to UGCAUGU
B23	0.0223 KA relative to UGCAUGU
B24	0.00524 KA relative to UGCAUGU
B25	0.0352 KA relative to UGCAUGU
B26	0.0275 KA relative to UGCAUGU
